Bioassay records: PubChem BioAssay, National Center for Advancing Translational Sciences (NCATS)
Hits are enriched below; roughly 8% of the tested compounds scored in any of these assays.
HT1080-NT tox: kills 2HG-producing HT-1080-NT fibrosarcoma cells; HT-1080-NT fibrosarcoma viability, CellTiter-Glo ATP luminescence, 48 h; Potency, µM (highest dose often 46.1 µM), for the others: top-dose activity, negative = less viability, hits mostly cytotoxic; hit rate 1.6% among 360,000; AID 686970;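 note: NT is the 2HG producing partner of a matched IDH1 knockdown line; 0% = DMSO-treated cells and -100% = media-only wells without cells; nearly all actives have a fitted effect of over 55% in size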
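Viability of the 2HG-overproducing fibrosarcoma line after 48 hours of compound exposure at 37 degrees C was determined by luminescence with CellTiter-Glo, and concentration-effect curves were then fitted and categorized.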
MCF10A rerep: induces DNA re-replication in MCF 10a normal breast cells. MCF 10A DNA re-replication, Hoechst nuclear intensity, 48 h. Potency, µM (series often up to 46.1 µM), for inactives: top-dose activity, positive = re-replication, most hits filed as activators. hit rate 2.9% among 350,000. AID 624296; note: % of control where 0% means no effect; nearly all actives have a fitted effect of over 50% in size
HT1080 IDH1KD tx: toxicity to HT-1080 IDH1 knockdown cells (counter line); HT-1080 IDH1 knockdown viability, ATP luminescence, 48 h; Potency, µM (top dose mostly 46.1 µM), for inactives: at the top dose activity, negative = toxicity, usual class: cytotoxic; hit rate 2% among 360,000;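 note: 0% = DMSO wells and -100% = cell-free medium wells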
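% activity derives from luminescence (CellTiter-Glo), normalised to DMSO and no-cell wells. HT-1080-IDH1KD cells, 750/well, had 48 h compound exposure at 37 °C.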
KB-3-1 tox: kills parental KB-3-1 adenocarcinoma cells; Potency, µM (series often up to 46.1 µM), actives largely listed as cytotoxic; hit rate 1.4% among 400,000; KB-3-1 viability, CellTiter-Glo ATP luminescence, 72 h; AID 1347075; note: % is set by controls: 0 for no effect and ±100 for the full control effect; nearly all actives have a fitted effect of over 60% in size
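Parental KB-3-1 adenocarcinoma cells in phenol-red-free DMEM with 10% FBS were pin-treated with compounds at several concentrations, incubated 72 h at 37 °C, and viability read by CellTiter-Glo luminescence; concentration-effect curves were fitted after normalization.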
SW480 rereplic: induces DNA re-replication in SW480 colon adenocarcinoma cells. SW480 DNA re-replication, Hoechst DNA content imaging, 48 h. Potency, µM (doses to about 46.1 µM), for inactives: at the top dose re-replication activation, usual class: activators. hit rate 1.8% among 340,000; note: % of control where 0% means no effect; nearly all actives have a fitted effect of over 55% in size
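SW480 cells exposed to compounds for 48 hr at 37 C, 5% CO2, then Hoechst-stained 40 min. Nuclear DNA content imaged by fluorescence scanning (405 nm excitation, 500-530 nm emission); re-replication scored as increased high-intensity nuclei.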
KB-V1 cytotox: kills drug-selected multidrug resistant KB-V1 cells; KB-V1 MDR cells viability, CellTiter-Glo, 72 h; Potency, µM (series often up to 46.1 µM), usual class: cytotoxic; hit rate 3.4% among 400,000; note: % is set by controls: 0 for no effect and ±100 for the full control effect; nearly all actives have a fitted effect of over 60% in size
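Compound-treated KB-V1 multidrug-resistant cells, 72 h, 37 degrees C; viability by CellTiter-Glo. Fitted qHTS curves give the values.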
Starred values were filed as active, the others as inactive; i = inactive; ? = inconclusive; · = no result given. Calls come from the whole dose curve; as a rule, active = well fitted curve in the direction sought with a large enough effect; inconclusive = small, poorly fitted or top-dose-only effect, or another doubt; inactive = no such curve, though single readings can be large; an effect the other way counts as inactive or inconclusive. Potency is the fitted concentration of half-maximal effect.

SMILES	HT1080-NT tox	MCF10A rerep	HT1080 IDH1KD tx	KB-3-1 tox	SW480 rereplic	KB-V1 cytotox
O=C(COc1ccccc1-c1ccccc1)N/N=C/c1ccc2ccccc2c1	?	?	1.16µM*	1.3µM*	1.3µM*	?
Cc1cccn2c(=O)c3cc(C(=O)NC4CCCC4)c(=N)n(C4CCCC4)c3nc12	?	3.55µM*	?	?	7.08µM*	?
Cc1sc2nc(SCCN(C)C)n(-c3ccccc3)c(=O)c2c1-c1ccc(F)cc1	-7.0%	?	-7.6%	i	18.4µM*	i
COCCNC(=O)COC(=O)/C=C/c1c(C)nn(Cc2ccc(Cl)cc2Cl)c1Cl	-27.2%	12.6µM*	?	?	-27.0%	?
O=C(Oc1c(CN2CCOCC2)cc(Cl)c2cccnc12)c1ccccc1F	?	18.4µM*	?	18.4µM*	6.51µM*	?
COc1ccc(CCNC(=O)c2cnn3ccccc23)c(OC)c1OC	23.8%	4.7%	12.4%	i	-16.2%	i
COc1cccc(C2C=C(c3ccc(OC)cc3OC)Nc3nnnn32)c1 (configuration not stated)	-21.9%	?	-12.7%	?	?	23.1µM*
Cc1ccc(/C=[N+](\[O-])c2ccc(N(C)C)cc2)c2nsnc12	20.6µM*	11.2µM*	-1.3%	i	?	i
COc1ccc(NC(=O)c2cccc3c(=O)c4c([nH]c23)CCCC4)cc1	·	·	·	i	·	i
c1ccc(-c2cc3nc(NCC4CC4)nc(NCC4CCCCC4)c3s2)cc1	3.26µM*	·	4.61µM*	?	·	?
CC(C)Cn1c(-c2csc3ccccc23)n[nH]c1=S	-3.7%	11.2%	1.1%	i	5.7%	16.4µM*
COc1ccc(CCNC(=O)c2c(C)nn(-c3ccc(F)cc3)c2-n2cccc2)c(OC)c1OC	·	·	·	?	·	11.6µM*
O=C(NNC(=S)NC1CCCCC1)c1cccc(S(=O)(=O)Nc2ccccc2Cl)c1	2.9%	-8.3%	-4.4%	?	?	20.6µM*
c1ccc2c(c1)Cc1cc(CN3CCOCC3)ccc1-2	19.5%	20.9%	-5.5%	i	-1.2%	20.6µM*
O=C(Cc1ccc2c(c1)OCCO2)N1CCN(S(=O)(=O)c2cccs2)CC1	3.6%	-0.5%	3.8%	i	-4.3%	?
CC/C(=C\c1ccc(C(=O)OC)cc1)c1cc(OC)cc2oc3ccccc3c12	·	·	·	i	·	i
CN(CC(=O)NCCc1ccc(S(N)(=O)=O)cc1)CC(=O)Nc1ccc(Cl)c(C(F)(F)F)c1	0.5%	12.4%	-9.7%	16.4µM*	2.7%	i
Cc1cc(C)cc(NC(=O)CN2C(=O)c3ccccc3Sc3ncccc32)c1	·	·	·	i	·	i
CCOC(=O)c1cccc(NC(=O)CSc2cc(=O)n(C)c3ccccc23)c1	·	·	·	i	·	i
COc1ccc(CC(N)c2csc(NC(=O)c3ccccc3)n2)cc1 (configuration not stated)	-25.3%	·	-23.2%	i	·	i
CC(=O)c1ccc(NC(=O)c2cc3c([nH]c2=O)CC(c2ccccc2)CC3=O)cc1 (configuration not stated)	·	·	·	i	·	?
C=CCn1cnc2c(c1=O)c1nc3ccccc3nc1n2/N=C/c1ccccn1	7.6%	4.5%	-0.3%	i	8.4%	?
CCOC(=O)c1c(C)c(C(=O)NCc2ccc(OC)cc2)c(C)n1CC	·	·	·	i	·	i
COc1ccc([C@H]2CC(=O)C=C(c3ccccc3-c3ccccc3)C2)cc1	?	16.4µM*	?	?	?	?
Cc1cn(C)c(CC(=O)N2CCN(c3cccc(C(F)(F)F)c3)CC2)c1C(=O)O	·	·	·	i	·	i
